An excerpt weighted towards active compounds, which were near 0.5% of everything screened.
E coli growth-1 – E. coli growth inhibition, primary screen, OD600; OD600 absorbance (no concentration beside the values); Escherichia coli growth, 23 h; active compounds read low; actives 0.21% (n = 330,000);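 active means OD600 absorbance below the run mean of sample wells minus 3.6 SD, in any replicate, cut at about 0.56 in these data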
AddAB inh – growth inhibition of E. coli expressing H. pylori AddAB, primary screen, AddAB inhibitor project, absorbance; inhibition, % at 11.9 µM; AID 435030, 2010; actives 0.29% (n = 330,000); in the data active means inhibition above about 12%;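 further: 0% = vehicle wells of infected cells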
phage Ecoli inh – growth loss of phage-infected E. coli, primary screen, RecBCD inhibitor project, absorbance, with phage, HTS; inhibition, % at 11.9 µM; actives 0.26% (n = 360,000); AID 651602, 2012; in the data active means inhibition above about 11%
Tat transport – E. coli Tat export inhibitors, primary screen, MC4100, TorA-mCherry reporter, fluorescence, single point; actives 0.036% (n = 340,000); inhibition, % at 10 µM; AID 488895, 2010;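 active means mean replicate inhibition at least 50% and at least half of replicates individually reaching 50%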;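 further: exported cargo escapes ClpAP degradation while cytoplasmic cargo is degraded and loses fluorescence; 0% = median of neutral control wells and 100% = median of NaSCN control wells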
E coli growth-2 – E. coli V3065 growth inhibition, primary screen, counter-screen for AddAB inhibitor project, absorbance, OD600. 18 h. inhibition, % at 11.9 µM. actives 0.27% (n = 330,000). AID 449728, 2010;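 active means inhibition above the campaign's mean inhibition across all tested compounds plus 3 SD, cut at about 9.9% in these data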;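 further: uninfected addAB+ strain grown without phage in ampicillin broth; 0% = DMSO wells and 100% = ciprofloxacin 0.95 µg/ml wells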
AddAB conf – growth loss of phage-infected E. coli expressing H. pylori AddAB, confirmation, AddAB inhibitor project, absorbance, E. coli V3065, T4 phage, triplicate; OD; T4 phage with gene 2 nonsense mutations; shares compounds with AddAB inh; inhibition, % at 11.9 µM; actives 64% (n = 880); AID 488942, 2010;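 active means mean inhibition above a set limit taken from the earlier primary screen, cut at about 13% in these data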;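 further: higher means less bacterial growth since AddAB block lets phage replicate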
RecBCD counter – growth loss of RecBCD+ E. coli with mutant T4 phage, counter-screen for AddAB inhibitor project, absorbance, V66 E. coli; inhibition, % at 11.9 µM; AID 488955, 2010; actives 73% (n = 880); OD growth; shares compounds with AddAB inh;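 active means mean inhibition above the mean of solvent-only control wells plus 3 SD, cut at about 4% in these data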;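 further: optical density read after an 18 h incubation at 37 °C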
bact viab count – bacterial viability inhibition counter-screen, confirmation, counter-screen for AddAB inhibitor project, absorbance | AID 488956, 2010 | absorbance (AddAB counterscreen) | inhibition, % at 11.9 µM | shares compounds with AddAB inh | actives 35% (n = 880); in the data active means inhibition above about 25%
RecBCD conf – growth loss of phage-infected RecBCD+ E. coli, confirmation, RecBCD inhibitor project, absorbance, E. coli V66, T4 gene 2 phage; shares compounds with phage Ecoli inh; E. coli V66 + T4 2- phage, growth OD; inhibition, % at 11.9 µM; actives 45% (n = 890); AID 651982, 2013;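 active means mean inhibition over triplicates exceeding the hit threshold derived in the original primary screen, cut at about 11% in these data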
Ecoli viability – E. coli viability inhibition, counter-screen for RecBCD inhibitor project, absorbance, high throughput | absorbance (OD) growth | inhibition, % at 11.9 µM | shares compounds with phage Ecoli inh | actives 29% (n = 890); in the data active means inhibition above about 20%;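 further: E. coli strain V66 grown with compound alone and no phage infection; 0% = bacteria with DMSO vehicle only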
AddAB counter – growth loss of phage-infected AddAB-carrying E. coli, confirmation, counter-screen for RecBCD inhibitor project, absorbance, E. coli V3065, T4 phage; shares compounds with phage Ecoli inh; E. coli expressing H. pylori AddAB + T4 phage, OD growth; gene 2 mutant T4, recBCD-deleted host; inhibition, % at 11.9 µM; actives 45% (n = 890); AID 651984, 2013;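 active means mean inhibition above the solvent-only control wells' mean plus 3 SD, cut at about 22% in these data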;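 further: higher means less bacterial growth from phage killing when AddAB is blocked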
* hit, by the source's call; / = no result shown.

SMILES	E coli growth-1	AddAB inh	phage Ecoli inh	Tat transport	E coli growth-2	AddAB conf	RecBCD counter	bact viab count	RecBCD conf	Ecoli viability	AddAB counter
CNc1ncnc(Sc2nc(N)nc3nc[nH]c23)c1[N+](=O)[O-]	/	/	62*	-1	/	/	/	/	55*	65*	79*
Nc1nc(Sc2ccc([N+](=O)[O-])c3nonc23)c2[nH]cnc2n1	/	/	39*	-5	/	/	/	/	44*	51*	68*
O=[N+]([O-])c1ccccc1Nc1c2ccccc2nc2ccccc12	0.66	4	1	2	1	/	/	/	/	/	/
O=[N+]([O-])c1ccc(C=NN=Cc2ccc([N+](=O)[O-])o2)o1	0.56	/	/	/	/	/	/	/	/	/	/
CSc1nc2ccc(Cl)cc2[nH]1	0.7	1	4	5	2	/	/	/	/	/	/
C[C@H]1c2cccc(O)c2C(O)=C2C(=O)C3(O)C(O)=C(C(N)=O)C(=O)[C@@H](N(C)C)[C@@H]3[C@@H](O)[C@@H]21 (stereo partly drawn)	/	96*	101*	152*	97*	101*	100*	101*	103*	104*	104*
Cc1ccnc2c1ccc1cccnc12	0.37*	/	14*	2	/	/	/	/	13*	17	17
CCn1cc(C(=O)O)c(=O)c2cc(F)c(N3CCN(C(=S)NC(=O)c4cc(OC)cc(OC)c4)CC3)cc21	0.083*	98*	97*	22	98*	101*	100*	101*	104*	105*	106*
Cc1ccc2nc(-c3ccncc3)c(Nc3ccccc3)n2c1	0.68	0	3	-3	-2	/	/	/	/	/	/
CNC[C@@H](CC1CCCCC1)NC[C@H](CC(C)C)NCCc1cccc(C(F)(F)F)c1	/	0	4	6	-2	/	/	/	/	/	/
COc1ccc(C=NNC(=O)CNc2n[nH]c(=O)[nH]c2=O)cc1OC	0.64	/	/	/	/	/	/	/	/	/	/
Cc1nnc(SCC2=C(C(=O)O)N3C(=O)[C@@H](NC(=O)Cn4cnnn4)[C@H]3SC2)s1	0.045*	-1	94*	-6	1	/	/	/	102*	104*	3
O=C(NCCc1ccc(F)cc1)Nc1ccc([N+](=O)[O-])cc1	0.55	/	7	0	/	/	/	/	/	/	/
CN[C@@H]1[C@H](O)[C@H](NC)[C@H]2O[C@@]3(O)C(=O)C[C@@H](C)O[C@H]3O[C@@H]2[C@H]1O	0.51*	35*	52*	119*	34*	78*	47*	57*	58*	35*	75*
